Assay results taken from PubChem BioAssay (NCI).
About 79,000 compounds went through this panel and 15% of them were active in at least one assay; those are over-represented in the sample as a whole. No stated cut-off is given here; in the data, active means growth inhibition above about 70%; inactive means the rest.

How the values were obtained:
[1] = NCI Yeast Anticancer Drug Screen. Data for the rad50 strain (AID 155);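 further: 0% = growth of vehicle-only cultures of the same strain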; settings: S. cerevisiae rad50 strain growth inhibition; at 50.0 µM; hits give high values
In short: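 Relative growth inhibition (compound vs vehicle) was measured in yeast with a defined repair-gene alteration.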

[2] = NCI Yeast Anticancer Drug Screen. Data for the mec2-1 strain (AID 157); settings: S. cerevisiae mec2-1 strain, at 50.0 µM, hits give high values
In short: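 Mutant yeast (mec2-1) grown with compound; growth inhibition relative to vehicle control reported.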

[3] = NCI Yeast Anticancer Drug Screen. Data for the sgs1 mgt1 strain (AID 161);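 further: 0% = growth of cultures given vehicle only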; settings: S. cerevisiae sgs1 mgt1 strain, at 50.0 µM, hits give high values
In short: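 Compounds are added to genetically altered yeast, and growth is compared with cultures given vehicle alone to give percent inhibition.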

[4] = NCI Yeast Anticancer Drug Screen. Data for the cln2 rad14 strain (AID 165);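 further: 0% = growth equal to vehicle treated cultures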; settings: S. cerevisiae cln2 rad14 strain, at 50.0 µM, hits give high values
In short: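 Readout is yeast growth inhibition versus vehicle-treated controls, using a strain with cln2 and rad14 alterations exposed to compound.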

[5] = NCI Yeast Anticancer Drug Screen. Data for the bub3 strain (AID 167); settings: S. cerevisiae bub3 mutant strain, at 50.0 µM, hits give high values
In short: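 Screening used yeast with an engineered genetic alteration affecting cell cycle control. Compound-exposed cultures were compared with vehicle cultures, and reduced growth was taken as inhibition.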

[6] = NCI Yeast Anticancer Drug Screen. Data for the mlh1 rad18 strain (AID 175); settings: S. cerevisiae mlh1 rad18 strain growth inhibition; at 50.0 µM; hits give high values
In short: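 Genetically defined yeast (DNA repair-deficient) exposed to compounds; growth inhibition determined relative to vehicle.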

Measured: growth inhibition

CCOC(=O)C(C)c1nc2ccc(C(F)(F)F)cc2[nH]c1=O (stereo unspecified)
inactive: [1] 2.15% | [2] 16.7% | [3] 40.4% | [4] 14.2% | [5] 43.4% | [6] 39.5%

N#CC(CCc1ccc([N+](=O)[O-])cc1)(CCc1ccc([N+](=O)[O-])cc1)C(N)=O
inactive: [1] 38.4% | [2] 19.4% | [3] 35.9% | [4] -14.2% | [5] 24.9% | [6] 49.2%

COc1ccc(C(=O)C2CC(=O)NC2=O)cc1 (stereo unspecified)
inactive: [1] -11.6% | [2] -5.95% | [3] -1.8% | [4] -38.5% | [5] -0.7% | [6] -0.4%

CCOc1c(/C=C\c2cc(/C=C/c3cccc(OC)c3OCC)c([N+](=O)[O-])cc2[N+](=O)[O-])cccc1OC
inactive: [1] 16.4% | [2] -13.7% | [3] 1.75% | [4] -36.6% | [5] -4.45% | [6] 9.55%

O=c1oc2c(CN3CCOCC3)c(O)ccc2c2c1CCCC2
inactive: [1] 24.8% | [2] 21.5% | [3] 22.8% | [4] 29.9% | [5] 43.6% | [6] 31.9%

O=[N+]([O-])c1ccc(NN=C2CN3CCN(C2)c2ccccc23)c([N+](=O)[O-])c1
inactive: [1] 35.4% | [2] 20.1% | [3] 59.8% | [4] 40.8% | [5] 40.6% | [6] 35.1%

COC(=O)c1ccc(C(=O)OC)nc1
inactive: [1] -7.45% | [2] -2.1% | [3] -0.2% | [4] -36.6% | [5] -25.6% | [6] -3.55%

CC(C)c1cc2c(O)c(c1)Cc1cc(C(C)C)cc(c1O)Cc1cc(C(C)C)cc(c1O)Cc1cc(C(C)C)cc(c1O)Cc1cc(C(C)C)cc(c1O)Cc1cc(C(C)C)cc(c1O)C2
inactive: [1] -21.1% | [2] -0.85% | [3] -14.8% | [4] 14.6% | [5] 3.55% | [6] -24.1%

COC(=O)/C(=N\NC(N)=O)C(C(=O)C=C(C)C)C(=O)C(=O)Nc1ccc(Cl)c(Cl)c1 (stereo unspecified)
inactive: [1] -9% | [2] -40.6% | [3] -34.6% | [4] 12.2% | [5] -17% | [6] -27.6%

CCN(CC)C1=Nc2ccccc2N(c2ccccc2)C(SC)=C1
inactive: [1] -1.4% | [2] -6.9% | [3] 6.15% | [4] -6.45% | [5] 2.25% | [6] 14.5%

COc1cccc(C2NC(=O)c3c(n[nH]c3N)S2)c1O (stereo unspecified)
inactive: [1] -14.8% | [2] -43.4% | [3] -10.5% | [4] -6.55% | [5] 5.85% | [6] -40.1%

NC1=C(O)C(=O)C(c2ccc(C3OC(N)=C(O)C3=O)cc2)O1 (stereo unspecified)
inactive: [1] -8.15% | [2] -17.6% | [3] -18.6% | [4] -0.3% | [5] -27.6% | [6] -3.5%

CCCN1C(=O)CC(NC(C)=O)C1=O (stereo unspecified)
inactive: [1] -2.85% | [2] 6.45% | [3] 8.1% | [4] -17.9% | [5] -5.85% | [6] 9.65%

CC(=O)N(C)CCc1c[nH]c2ccccc12
inactive: [1] -18.4% | [2] -37.5% | [3] -33.9% | [4] 13.2% | [5] 9.85% | [6] -4.8%

Brc1cc2c(cc1C=NC1CCCCC1)OCO2
inactive: [1] 25.6% | [2] 22.8% | [3] -4.05% | [4] 6.8% | [5] 18.8% | [6] 43.7%

CC(C)c1cccc(C(C)C)c1NC(=O)Nc1cccc(C(F)(F)F)c1
inactive: [1] -5.4% | [2] -11.1% | [3] 1.45% | [4] 8.3% | [5] 10.2% | [6] 3.85%

Nc1ccc(C(C(=O)O)c2ccccc2)cc1 (stereo unspecified)
inactive: [1] 10.4% | [2] 15.8% | [3] 12.6% | [4] 1.4% | [5] 20.1% | [6] 10.9%

CC(O)C(O)C(O)C1OC1=O (stereo unspecified)
inactive: [1] 0.95% | [2] -9.8% | [3] 0.75% | [4] -43% | [5] -8.9% | [6] -1.05%

CCOc1cc(F)cc([N+](=O)[O-])c1
inactive: [1] -11.6% | [2] 5.3% | [3] -20.9% | [4] -14.9% | [5] 19.1% | [6] 5.7%

c1ccc(-c2ccccc2-c2ccccc2-c2ccccc2)cc1
inactive: [1] -58.8% | [2] -5.6% | [3] -5.9% | [4] -39.5% | [5] 21.5% | [6] -12.3%

O=C(O)c1cc(C(=O)O)c(-c2ccccc2)c(-c2ccccc2)c1
inactive: [1] 8.9% | [2] 2.25% | [3] -4.05% | [4] 0.65% | [5] 1.4% | [6] -5.3%
